Results on 92 compounds are retold here after PubChem BioAssay AID485346 (Sanford-Burnham Center for Chemical Genomics, 2010).

One may read the inhibition as the relative decrease from the control value, in per cent.

In all, about 330,000 compounds went through this assay and about 10,000 (3%) were called active. The sample holds actives, similar compounds and a random draw of the others, so the mix is not that of the screen.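 How the source made its calls: active means inhibition of at least 50% at 8 µM in the primary screen; inactive means the rest.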

The target in this assay is Protein Mdm4 (Homo sapiens) + E3 ubiquitin-protein ligase Mdm2 (Homo sapiens) (UniProt O15151+Q00987). As to the kind of experiment: disruptors of Mdm2/MdmX RING complex – cell-based, luminescence, split luciferase, SaOS-2, uHTS, primary screen (AID 485346). The conditions noted are these: SaOS-2 split-luciferase Mdm2/MdmX complementation, at 8 µM, hits give high values.
Protein Mdm4 (Homo sapiens) + E3 ubiquitin-protein ligase Mdm2 (Homo sapiens), sequence (O15151 whole entry, looked up): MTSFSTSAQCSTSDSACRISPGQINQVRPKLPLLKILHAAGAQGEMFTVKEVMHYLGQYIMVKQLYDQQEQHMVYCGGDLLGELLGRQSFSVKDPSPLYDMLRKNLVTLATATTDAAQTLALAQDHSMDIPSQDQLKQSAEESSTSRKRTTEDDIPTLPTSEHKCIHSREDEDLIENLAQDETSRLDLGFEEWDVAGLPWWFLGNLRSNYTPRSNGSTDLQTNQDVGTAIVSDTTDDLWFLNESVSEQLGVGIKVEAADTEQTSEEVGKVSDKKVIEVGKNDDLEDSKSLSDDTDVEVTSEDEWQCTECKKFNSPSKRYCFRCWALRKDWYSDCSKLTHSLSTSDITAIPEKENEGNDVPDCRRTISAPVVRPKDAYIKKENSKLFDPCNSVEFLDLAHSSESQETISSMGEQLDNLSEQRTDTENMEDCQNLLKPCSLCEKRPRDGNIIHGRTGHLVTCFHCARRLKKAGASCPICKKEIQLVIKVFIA
Protein Mdm4 (Homo sapiens) + E3 ubiquitin-protein ligase Mdm2 (Homo sapiens), sequence (Q00987 whole entry, looked up): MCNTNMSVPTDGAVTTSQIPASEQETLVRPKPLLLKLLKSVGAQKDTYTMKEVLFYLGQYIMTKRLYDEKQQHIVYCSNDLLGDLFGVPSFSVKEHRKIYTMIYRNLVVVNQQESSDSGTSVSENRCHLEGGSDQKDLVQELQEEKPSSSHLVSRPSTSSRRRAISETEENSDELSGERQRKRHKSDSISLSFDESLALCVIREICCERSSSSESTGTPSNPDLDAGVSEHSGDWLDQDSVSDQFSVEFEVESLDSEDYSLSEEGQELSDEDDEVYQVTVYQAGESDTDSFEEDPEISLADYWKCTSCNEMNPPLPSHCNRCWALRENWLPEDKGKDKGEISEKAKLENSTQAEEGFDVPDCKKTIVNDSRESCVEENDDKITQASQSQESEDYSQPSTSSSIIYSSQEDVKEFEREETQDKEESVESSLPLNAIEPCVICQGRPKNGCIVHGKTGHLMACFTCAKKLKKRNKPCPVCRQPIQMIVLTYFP
As for `CC1=CC(C)(C)Nc2ccc(OC(=O)C(Cc3ccccc3)N3C(=O)C4CCCCC4C3=O)cc21` (configuration not stated), the inhibition is 42.7% (inactive). With `CCCc1nc2oc3c(OCC)ncnc3c2c2c1COC(C)(C)C2`, the inhibition is -1.2% (inactive). Consider `O=C(NC(=O)c1ccccc1N1CCCCC1)Nc1ccc(Br)cc1`, for which the inhibition was 51.5% (active). For the compound `NC(=O)COc1ccc(C23CC4CC(CC(C4)C2)C3)cc1`, the inhibition was -45% (inactive). As to `Cc1nc2ccccc2c(=O)n1NC(=O)c1ccccc1`, the inhibition was -5.89% (inactive). Turning to `COc1cnc(-c2ccccn2)nc1Oc1ccc(C(C)(C)C)cc1`, the inhibition was 37.6% (inactive). In the case of `O=C(O)CN(Cc1ccco1)S(=O)(=O)c1ccc(F)cc1` it was -22% (inactive); in that of `CC1=C(C)CC(C(=O)NNC(=O)c2csc3c2CCC(C(C)(C)C)C3)C(C(=O)O)C1` (configuration not stated), 7.93% (inactive). Under `Cc1ccc(S(=O)(=O)N(CC(=O)N/N=C/c2ccc(F)cc2)c2cccc3cccnc23)cc1` stands 4.5% (inactive); under `CCOC(=O)C1CCN(C(=O)c2ccccc2N(C)S(=O)(=O)c2ccccc2)CC1`, -12.4% (inactive); under `Nc1nonc1-c1nc2ccccc2n1Cc1ccc(F)cc1`, 53.7% (active). In the case of `COc1ccccc1-c1sc2ccccc2c1-c1ccc(Br)nc1`, the inhibition is 1.19% (inactive). As for `Cc1ccc(C)c(NC(CC(=O)c2ccccc2)C(=O)OCC(=O)c2cccs2)c1` (configuration not stated), the inhibition is -9.67% (inactive). With `COc1ccccc1C(=O)Nc1ccc(C)c(S(=O)(=O)N2CCCCC2)c1`, the inhibition was 15% (inactive). For `Cc1cccc(N(C)C(=O)c2cc3c(=O)[nH]c4ccc(C)cc4c3s2)c1`, the inhibition is 60.9% (active). Take `O=C(CC1SC(N2CCCC2)=NC1=O)Nc1ccc(C(=O)NCCc2ccc(F)cc2)cc1` (configuration not stated): the inhibition is 33.7% (inactive). `COc1cccc2sc3cc(NCC[C@@H]4CCCN4C)ccc3c(=O)c12`: the inhibition is -8.67% (inactive). As to `O=C(NCc1cccnc1)c1ccccc1NC(=O)c1c(F)cccc1F`, the inhibition is 12.2% (inactive). Consider `CN1CCc2ccccc2C1Cc1ccccc1NC(=O)c1sc2ccccc2c1Cl` (configuration not stated), for which the inhibition was 12.4% (inactive).

For `CCN1CCN(CCNC(=O)c2ccc(/C=C3/Sc4ccccc4N(Cc4cccc(C)c4)C3=O)cc2)CC1`, the inhibition was 96.1% (active). With `COc1ccc(C(=O)CSc2nnc(NC(=O)C3CC(=O)N(c4cccc(OC)c4)C3)s2)cc1` (configuration not stated), the inhibition is -12.2% (inactive). Take `CCc1nc(C)cn1S(=O)(=O)c1cc(OC)c(C)cc1C`: the inhibition was 8.72% (inactive). Turning to `Cc1ccc(C)c(N2CCN(C(=O)CCc3nc(-c4cccc(C(F)(F)F)c4)no3)CC2)c1`, the inhibition is -17.8% (inactive). In the case of `C=CC[C@@H](CC(=O)N[C@H](CO)Cc1ccccc1)C(=O)N[C@@H](COC(=O)[C@@H](CC=C)Cc1ccc(F)cc1)Cc1c[nH]c2ccccc12`, the inhibition was 16.4% (inactive). In the case of `CCN([C@H](CO)C(C)C)S(=O)(=O)c1ccccc1Br` it was 33.9% (inactive); in that of `Cc1c(C=O)c2ccccc2n1CCOc1ccccc1`, 11.3% (inactive). On to `Cc1nnc(SCCCCSc2nnc(C)c(=O)[nH]2)[nH]c1=O`, for which the inhibition was -27.7% (inactive).

On to `CN(C(=O)c1cccc(NC(=O)Cc2cccc([N+](=O)[O-])c2)c1)C1CCCCC1`, for which the inhibition is 18.4% (inactive). Under `COc1cccc(/C=N/NC(=O)c2[nH]nc3c2CCc2ccccc2-3)c1O` stands 74.6% (active). Under `COc1ccc2c(c1)C(=C(C#N)C#N)C(=O)N2CCc1ccccc1` stands 8.08% (inactive).

Turning to `COc1ccc(N2CCN(C(CNS(=O)(=O)c3ccc(C)cc3)c3ccccc3)CC2)cc1` (configuration not stated), the inhibition is 10.9% (inactive).

Regarding `CC(C)(Oc1ccc(Cl)cc1)C(=O)OCC(=O)NCCc1ccc(S(N)(=O)=O)cc1`, the inhibition was -3.95% (inactive). In the case of `CC(C)NC(=O)C(=O)NCCCOC(C)C` it was 7.36% (inactive); in that of `COCCn1c(C)cc(C(=O)COC(=O)CNC(=O)c2ccco2)c1C`, 3.33% (inactive).

In the case of `Cc1ccc(N(Cc2cc(=O)[nH]c3ccccc23)C(=O)CCl)cc1`, the inhibition was 100% (active).

As to `CN(C(=O)CSc1cccc[n+]1[O-])C1CCCCC1`, the inhibition was 20.9% (inactive). Turning to `COc1cccc(N(C(=O)C2COc3ccccc3O2)C(C(=O)NC2CCCCC2)c2ccc(O)cc2)c1` (configuration not stated), the inhibition was 5.54% (inactive).

In the case of `CCc1ccc(NC(=O)C(C)OC(=O)/C=C/c2cccc([N+](=O)[O-])c2)cc1` (configuration not stated), the inhibition was -11% (inactive). For `COC(=O)c1ccccc1NC(=O)CSc1nnnn1C`, the inhibition is -3.43% (inactive). As for `Cc1ccc(NC(=O)/C(=C/c2ccc([N+](=O)[O-])cc2)NC(=O)c2ccccc2)cc1`, the inhibition was 17.1% (inactive). Regarding `COc1cccc(NC(=O)CSc2nnc(C3CCCCC3)n2N)c1`, the inhibition is 18.3% (inactive).

For `COc1ccc(C2=NN(C(=O)c3ccccc3C(=O)O)C(c3ccccc3O)C2)cc1` (configuration not stated), the inhibition was -30.7% (inactive). `COc1ccc(-c2nn(C)c(=O)c3ccccc23)cc1CNC(=O)C1CCCCC1`: the inhibition is 13% (inactive). In the case of `COc1ccc2c(c1OC)C(=O)OC2Nc1nc(-c2ccccc2)cs1` (configuration not stated) it was 98.5% (active). For `Cc1ccc(CNC(=O)c2c(-c3ccccc3)noc2C)cc1`, the inhibition was -12.1% (inactive). With `O=C(/C=C/c1ccccc1[N+](=O)[O-])OCC(=O)N1CCCC1`, the inhibition was 15% (inactive). For the compound `COc1cc(/C=C/C(=O)OCC(=O)NCCCc2ccccc2)ccc1O`, the inhibition was -15.8% (inactive). Regarding `COc1cc([N+](=O)[O-])ccc1NC(=O)COC(=O)CCOc1ccc(C)cc1`, the inhibition is 57.2% (active). Under `Cc1ccccc1NC(=O)NNC(=O)OC(C)(C)C` stands 20.7% (inactive); under `CCN(Cc1cc2cc(C)ccc2[nH]c1=O)S(=O)(=O)c1ccccc1`, 22.4% (inactive). Under `O=C(Cc1ccc(Cl)c(Cl)c1)Nc1ccc(SC(F)F)cc1` stands 72.9% (active); under `Cc1cc(-c2csc(N)n2)c(C)n1-c1ccccc1`, 9.07% (inactive). In the case of `CCCc1cc(=O)[nH]c(SCC(=O)Nc2ccc(C(=O)Nc3ccccc3OC)cc2)n1` it was 21.4% (inactive). `COc1ccc(/C=C2\SC(=S)N(CCCC(=O)NC3CCCC3)C2=O)cc1OC`: the inhibition is 42.6% (inactive). Consider `COC(=O)C1CCN(C(=O)COC(=O)c2cc(S(=O)(=O)N3CCOCC3)ccc2C)CC1`, for which the inhibition is 1.32% (inactive). In the case of `O=C(Nc1ccc(Cl)cc1)Nc1nnc(/C=C/c2ccccc2)s1` it was 84.4% (active); in that of `CCC(C)Sc1nc2c(c(=O)[nH]c(=O)n2C)n1CC(O)COc1cccc2ccccc12` (configuration not stated), 16.9% (inactive); in that of `Cc1ccc2occ(/C=N/NC(=O)c3ccccc3C)c(=O)c2c1`, 68.7% (active).

With `CCOC(=O)c1ccc(NC(=O)c2nc[nH]c2C(=O)NCc2ccccc2)cc1`, the inhibition is 33.2% (inactive). With `COc1ccc(S(=O)(=O)N2CCN(C(=O)N(C)C)C2C)cc1` (configuration not stated), the inhibition is -11.6% (inactive).

Regarding `O=S(=O)(Nc1cc(Cl)ccc1N1CCOCC1)c1ccccc1Cl`, the inhibition is 1.14% (inactive). For the compound `CC(=O)Nc1ccc(S(=O)(=O)Nc2ccc(N3CCOCC3)c(F)c2)cc1`, the inhibition is -7.04% (inactive). Turning to `Cc1ccc(C(=O)/C=C/c2c(C)nn(-c3ccccc3)c2Cl)cc1`, the inhibition was 7.37% (inactive).

For `COc1ccc(NS(=O)(=O)c2ccc(NC(=S)NC(=O)/C=C/c3ccc(C)cc3)cc2)nn1`, the inhibition is -0.635% (inactive). With `Cc1cc(NC(=O)/C=C/C(=O)N(c2ccccc2C)C(C(=O)NC2CCCC2)c2ccc(F)cc2)no1` (configuration not stated), the inhibition was 63.1% (active). `Cc1cccn2c(=O)c3cc(C(=O)NCCN4CCOCC4)c(=N)n(Cc4cccnc4)c3nc12`: the inhibition was 52.7% (active). As for `CCS(=O)(=O)N1CCC(N2CCN(c3ccccc3)CC2)CC1`, the inhibition is 1.56% (inactive).

For `COc1cc(N2C(=O)CC3(CCCC3)CC2=O)cc(OC)c1OC`, the inhibition is 20% (inactive). In the case of `Cn1c(=O)n(C)c2cc(C(=O)Nc3ccc(Br)cc3)ccc21`, the inhibition was 56.8% (active). As for `COc1cc(NS(=O)(=O)c2ccc3ccccc3c2)c2ncccc2c1`, the inhibition was 94.8% (active). On to `COc1ccc(CCNCC(O)Cn2ccc3ccccc32)cc1OC` (configuration not stated), for which the inhibition was 11.5% (inactive).

In the case of `C/C(=N\Nc1ccc([N+](=O)[O-])cc1)c1ccc(-n2nncc2C(C)(C)C)cc1`, the inhibition was 22.2% (inactive). As for `NC(N)=Nc1nc(-c2ccccc2)c2cc(Cl)ccc2n1`, the inhibition is 97.4% (active).

With `Cc1cccc(NC(=O)Nc2cccc(Oc3c(F)c(F)c(F)c(F)c3F)c2)c1`, the inhibition was 74.3% (active). As for `Cc1ccc(CN2CCC(N3CCC(C(=O)NCC4CCCO4)CC3)CC2)o1` (configuration not stated), the inhibition is 1.75% (inactive). As to `COc1cccc(OC)c1C(=O)N1CCN(Cc2cccnc2)CC1`, the inhibition is -4.03% (inactive). Under `CCN(CC(=O)Nc1ccc(NC(C)=O)cc1)C(=O)C1CC(=O)N(Cc2ccc(C)cc2)C1` (configuration not stated) stands -26.3% (inactive); under `COCCCNC(=S)NC(=O)c1ccccc1`, -18.2% (inactive); under `C/C(=N\NC(=O)c1ccoc1C)c1ccccc1O`, 49.2% (inactive).

Consider `COc1ccc(S(=O)(=O)N2CCOCC2)cc1NC(=O)CSc1cc(C)ccc1C`, for which the inhibition was 9.92% (inactive).

On to `Cn1nccc1NS(=O)(=O)c1ccc(F)cc1`, for which the inhibition was -11.5% (inactive). Consider `CC1(C(=O)OCC(=O)Nc2ncc(Cl)cc2Cl)CC1(Cl)Cl` (configuration not stated), for which the inhibition is -3.51% (inactive). For the compound `CC(C)(C)OC(=O)NCCCCCC(=O)N/N=C/c1coc2ccccc2c1=O`, the inhibition is 19.7% (inactive).

Consider `Cc1ccc(-c2cn3cc(C)ccc3n2)cc1`, for which the inhibition was 89.4% (active). Turning to `CCN(C(=O)COC(=O)c1c(NC(C)=O)sc(C)c1C)C1CCS(=O)(=O)C1` (configuration not stated), the inhibition was 13.7% (inactive). `Cc1ccc(/C=C2\SC(=S)N(CCC(=O)Nc3ccc(O)cc3)C2=O)cc1`: the inhibition was 20.5% (inactive). For the compound `C#CCOCCOCCOCCNc1nc(N2CCN(C(=O)CCCCCCCCCCNC(=O)[C@H]([C@@H](C)CC)n3cc(CCCCN=C(N)N)nn3)CC2)nc(N2CCN(C(=O)CCCCCCCCCCNC(=O)[C@H](CO)n3cc(CCCSC)nn3)CC2)n1`, the inhibition was 12.1% (inactive). For `CN(C)Cc1c(C(=O)N/N=C/c2ccccc2OCc2ccc(F)cc2)nnn1-c1nonc1N`, the inhibition was 14.6% (inactive).

Turning to `O=C(CCc1nc2ccccc2c(=O)[nH]1)OCC(=O)c1cccc(Cl)c1`, the inhibition is 30.6% (inactive).

As to `CCc1cc2c(N3CCN(c4nnc(CC)s4)CC3)ncnc2s1`, the inhibition was 29.4% (inactive). As to `O=C(NN1C(=O)C2C(C1=O)C1C=CC2C12CC2)c1ccccc1Cl` (configuration not stated), the inhibition was 4.22% (inactive). With `CCOc1ccc(S(=O)(=O)Nc2ccc(OC)nc2)cc1`, the inhibition was -9.26% (inactive).
